Experiment [1] addresses Thyrotropin receptor (Homo sapiens) (UniProt P16473). The experiment can be described thus: qHTS assay to identify small molecule agonists of the thyroid stimulating hormone receptor (TSHR) signaling pathway (AID 1224843; calls by dose curve; further: nearly all actives have a fitted effect of over 45% in size). The essentials: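 Screening of the Tox21 10K collection used HEK293 cells engineered with TSHR at 800 cells per well. After a 30-min room-temperature compound exposure, HTRF cAMP reagents were added and fluorescence recorded 1 h later.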

The nature of experiment [2]: qHTS assay to identify small molecule agonists of the hypoxia (HIF-1) signaling pathway - cell viability counter screen (AID 1224844; calls by dose curve; further: nearly all actives have a fitted effect of over 50% in size; further: potency means the concentration at half of the fitted maximal effect). The essentials:
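Cells (HRE-bla ME-180, 2,000 per well) sat 5 hrs at 37C, got compound for 17 hrs, were read for CCF4-AM FRET, and were finally lysed with CellTiter-Glo for a 30 min room-temperature luminescence read.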

Experiment [3] can be described thus: qHTS assay to identify small molecule agonists of H2AX (AID 1224845; active means well fitted activation curve with a large enough effect in the signal ratio in the repeat runs, not every such curve was filed as active; the % refers to the signal ratio). An outline of the steps: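 Phospho-H2AX Ser139 measured by HTRF (ex 320 nm; em 665 and 620 nm) after 24 hr antibody incubation. Compounds, 15 concentrations, 0.76% DMSO, were applied to CHO-K1 cells for 3hr at 37C before lysis.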
Experiment [4] in a line: qHTS assay to identify small molecule agonists of the hypoxia (HIF-1) signaling pathway (AID 1224846; active means well fitted activation curve with a large enough effect in the signal ratio in the repeat runs, not every such curve was filed as active; the % refers to the signal ratio). The essentials:
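A low-serum medium (0.5% dialyzed FBS) holding 2,000 HRE-bla ME-180 cells per well is preincubated for 5 hrs, dosed with compounds by pintool, and kept a further 17 hrs at 37C, 5% CO2 before CCF4-AM FRET detection of beta-lactamase.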

Experiment [5] in a line: qHTS assay to identify small molecule antagonists of the estrogen related receptor (ERR) signaling pathway from Tox21 library (AID 1224848). Further: nearly all actives have a fitted effect of over 50% in size. Further: potency means the concentration at half of the fitted maximal effect. An outline of the steps:
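Antagonist-mode screen of the Tox21 10K library in an NTP-provided ERR reporter cell line; 18 h compound exposure at 37 C, luminescence measured with ONE-Glo.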

Experiment [6] can be described thus: qHTS assay to identify small molecule agonists of the estrogen related receptor (ERR) signaling pathway from Tox21 library (AID 1224849; calls by dose curve; further: nearly all actives have a fitted effect of over 15% in size). The settings on record: ERR reporter cell line, ONE-Glo luciferase, 18 h. The essentials: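 Screening used an NTP-provided ERR luciferase cell line. Compounds in DMSO were added 6 h after seeding and left 18 h at 37 C before a 30 min ONE-Glo step and luminescence reading.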

Experiment [7] is described as follows: qHTS RealTime-Glo MT Cell Viability Assay in HepG2 cells - 24 hour (AID 1224867). Further: nearly all actives have a fitted effect of over 50% in size. Further: potency means the concentration at half of the fitted maximal effect. The essentials: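 Cells + NanoLuc/prosubstrate dispensed (600 cells/well) → 5 h at 37 C/5% CO2 → compounds in DMSO transferred → 40 h incubation at 37 C, luminescence read at 0, 8, 16, 24, 32, 40 h.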
Experiment [8] is described as follows: qHTS RealTime-Glo MT Cell Viability Assay in HEK293 cells - 32 hour (AID 1224868). Further: nearly all actives have a fitted effect of over 50% in size. Further: potency means the concentration at half of the fitted maximal effect. An outline of the steps:
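Tox21 10K qHTS, HEK293, 600 cells/well, RealTime-Glo reagent co-dispensed with cells; 5 h preincubation, compound by pintool, 37 C, luminescence at 0–40 h.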

Experiment [9] can be described thus: A CellTox Green Cytotoxicity Assay to monitor cytotoxicity in HEK293 cells - 0 hour (AID 1224869). Further: nearly all actives have a fitted effect of over 50% in size. Further: potency means the concentration at half of the fitted maximal effect. The essentials: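 Fluorescence intensity, read at 0, 8, 16, 24, 32 and 40 h of compound treatment, reflected dye binding to DNA of dead HEK293 cells; compounds (23 nL, DMSO) were added 5 h after plating cells with reagent.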
Experiment [10] can be described thus: qHTS assay to identify small molecule agonists of H2AX - cell viability counter screen (AID 1224847; calls by dose curve; further: nearly all actives have a fitted effect of over 30% in size; further: potency means the concentration at half of the fitted maximal effect). The essentials:
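Quantitative HTS viability measurement: CHO-K1 wild-type cells in serum (10% FBS) medium, short 3 hr drug exposure at 37C with 0.76% DMSO, CellTiter-Glo luminescent detection.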

[11] abbreviates: at 92.4 µM (top of the series) unless noted.

Several values for one entry are separate records, joined by “and”; a condition that tells them apart may be missing. Identical values can stand only once. Inconclusive results are not listed. A structure can be active in one record and inactive in another. Activity calls are given as the source filed them. Unless noted, the call rests on the fitted dose curve; in most records, active means well fitted curve in the direction sought with a large enough effect in the repeat runs; inconclusive means weak or mixed curves; inactive means no such curve, though single readings can be large; an effect the other way counts as inactive or inconclusive.

For 20 compounds, Potency, outcome and activity change, positive = activation results are on record in PubChem BioAssay (Tox21).
On the % scale 0 is the no-effect control and ±100 the full control effect.

Chain of Thyrotropin receptor (Homo sapiens) (P16473 whole entry, looked up): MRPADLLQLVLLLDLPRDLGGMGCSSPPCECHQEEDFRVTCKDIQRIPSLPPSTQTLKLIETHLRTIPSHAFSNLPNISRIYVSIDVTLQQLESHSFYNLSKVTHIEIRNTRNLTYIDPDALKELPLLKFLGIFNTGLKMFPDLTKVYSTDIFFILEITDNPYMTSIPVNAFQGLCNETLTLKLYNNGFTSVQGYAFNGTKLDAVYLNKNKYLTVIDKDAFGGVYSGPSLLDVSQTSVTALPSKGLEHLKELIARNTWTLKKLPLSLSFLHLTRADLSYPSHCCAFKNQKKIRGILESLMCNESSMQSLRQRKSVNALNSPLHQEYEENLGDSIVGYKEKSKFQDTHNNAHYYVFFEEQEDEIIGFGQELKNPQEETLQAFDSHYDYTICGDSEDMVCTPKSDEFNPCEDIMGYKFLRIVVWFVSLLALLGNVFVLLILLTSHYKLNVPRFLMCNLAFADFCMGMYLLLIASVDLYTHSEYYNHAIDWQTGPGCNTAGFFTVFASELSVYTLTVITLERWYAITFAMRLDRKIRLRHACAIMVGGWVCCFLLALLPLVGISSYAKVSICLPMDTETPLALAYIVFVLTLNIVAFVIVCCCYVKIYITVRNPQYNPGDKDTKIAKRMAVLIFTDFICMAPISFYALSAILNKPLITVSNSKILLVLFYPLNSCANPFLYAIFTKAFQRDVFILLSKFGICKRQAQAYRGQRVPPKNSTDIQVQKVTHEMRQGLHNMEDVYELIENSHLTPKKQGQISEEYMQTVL

As for `CCO[Si](CCC1CCC2OC2C1)(OCC)OCC` (stereo unspecified), the Potency result in experiment [1], in [2], in [5], in [7], in [8] and in experiment [9] was “inactive” throughout. Also, the compound was classed as inactive in experiment [3] and in experiment [4]. For the same compound, the activity change, positive = activation in experiment [6] (setting [11]) was 3.88% (inactive).

Turning to `CCCCCCCCCCCCN(CCCCCCCCCCCC)CCCCCCCCCCCC`, the Potency entry in experiment [1], in experiment [2], in experiment [5], in [7], in experiment [8] and in experiment [9] was “inactive” throughout. Further, the result in experiment [3] and in experiment [4] was inactive. Besides, in experiment [6] (setting [11]), the activity change, positive = activation is 5.6% (inactive).

Take `Nc1c2c(nc3ccccc13)CCCC2O` (stereo unspecified): the Potency entry in experiment [1], in experiment [2], in experiment [10], in experiment [5], in experiment [7] and in [8] was “inactive” each time. The Potency result in [9] is “inactive”. In addition, in experiment [3], the compound was called inactive. In addition, the activity change, positive = activation in experiment [6] (setting [11]) is 0.138% [at 42.5 µM] (inactive).

As for `Cc1cccc(C)c1NC(=O)C(C)N` (stereo unspecified), the Potency result in experiment [1], in experiment [2], in [10], in experiment [5], in experiment [7] and in experiment [8] was “inactive” throughout. The outcome in experiment [3] was inactive. Further, the activity change, positive = activation in experiment [6] (setting [11]) is 3.88% [at 42.5 µM] (inactive). The Potency in experiment [9] is 21.3 µM (active).

Take `CN1CC(=O)NC1=N`: the Potency result in [1], in experiment [2], in experiment [5], in experiment [7] and in experiment [9] was “inactive” throughout. Besides, the compound was called inactive in experiment [3] and in [4]. The activity change, positive = activation in [6] (setting [11]) is 4.02% [at 42.5 µM] (inactive).

On to `CCO/C([O-])=N/c1c[n+](N2CCOCC2)no1`, for which the Potency entry in [1], in experiment [2], in [10], in experiment [5], in [7] and in [8] was “inactive” in each case. Moreover, the Potency entry in experiment [9] is “inactive”. Besides, in experiment [3], the outcome was inactive. Besides, in experiment [6] (setting [11]), the activity change, positive = activation was 0.723% [at 42.5 µM] (inactive).

On to `CCCCCCCCCCCC`, for which the Potency entry in experiment [1], in experiment [2], in experiment [5], in [7] and in experiment [9] was “inactive” in each case. For the same compound, the outcome in [3] and in experiment [4] was inactive. The activity change, positive = activation in experiment [6] (setting [11]) is 11.3% (inactive).

On to `NS(=O)(=O)c1ccc(C(=O)O)cc1`, for which the Potency result in experiment [1], in experiment [2], in experiment [10], in [5], in [7] and in experiment [8] was “inactive” in each case. Also, in experiment [9], the Potency result is “inactive”. In addition, the compound was called inactive in experiment [3]. In addition, in experiment [6] (setting [11]), the activity change, positive = activation is 9.6% [at 42.5 µM] (inactive).

For the compound `O=C(CCCN1CCN(c2ccccn2)CC1)c1ccc(F)cc1`, the Potency entry in experiment [1], in experiment [2], in [10], in experiment [5], in experiment [7] and in [9] was “inactive” throughout. The call in experiment [3] was inactive. Further, the activity change, positive = activation in [6] (setting [11]) is -14.3% [at 42.5 µM] (inactive).

As to `COCCc1ccc(OCC(O)CNC(C)C)cc1` (stereo unspecified), the Potency result in [1], in experiment [2], in experiment [10], in [5], in experiment [7] and in experiment [8] was “inactive” in each case. In addition, the Potency entry in experiment [9] is “inactive”. Besides, the result in experiment [3] was inactive. The activity change, positive = activation in [6] (at 42.5 µM (top of the series)) is 5.48% (inactive); in [6] (at 92.4 µM (top of the series)) it was -13% (inactive).

With `CCn1ccnc1CC1COc2ccccc2O1` (stereo unspecified), the Potency result in experiment [1], in experiment [2], in [10], in [5], in experiment [7] and in experiment [8] was “inactive” in each case. In addition, the Potency entry in [9] was “inactive”. Further, in experiment [3], the result was inactive. In addition, the activity change, positive = activation in experiment [6] (setting [11]) was 8.29% [at 42.5 µM] (inactive).

For `C=CCOCC(CC)(CO)COCC=C`, the Potency result in experiment [1], in experiment [2], in experiment [5], in experiment [7] and in experiment [9] was “inactive” in each case. The call in [3] and in experiment [4] was inactive. Further, the activity change, positive = activation in experiment [6] (setting [11]) was 4.88% (inactive).

Regarding `O=c1n(CCO)c(=O)n(CCO)c(=O)n1CCO`, the Potency result in experiment [1], in experiment [2] and in experiment [7] was “inactive” each time. The call in [3] and in experiment [4] was inactive. The Potency result in experiment [9] was “inactive and 43.6 µM (active)”.

For `O=C(CCCN1CCC(O)(c2cccc(C(F)(F)F)c2)CC1)c1ccc(F)cc1`, the Potency result in experiment [1], in [2], in [10], in experiment [5], in experiment [7] and in experiment [9] was “inactive” in each case. In experiment [3], the compound was classed as inactive. Moreover, the activity change, positive = activation in experiment [6] (setting [11]) is -10.2% [at 42.5 µM] (inactive). Further, the Potency in [8] was 19 µM (active).

With `Cc1ccc(Cl)cc1Cl`, the Potency entry in experiment [1], in experiment [2], in experiment [5], in experiment [7], in [8] and in [9] was “inactive” throughout. In addition, the result in experiment [3] and in experiment [4] was inactive. Moreover, in experiment [6] (setting [11]), the activity change, positive = activation is -0.115% (inactive).

Take `FC1(F)C(F)(F)C(F)(F)C2(F)C(F)(F)C(F)(F)C(F)(F)C(F)(F)C2(F)C1(F)F` (stereo unspecified): the Potency entry in experiment [1], in experiment [2], in [5], in experiment [7], in experiment [8] and in experiment [9] was “inactive” each time. Further, the compound was called inactive in experiment [3] and in experiment [4]. Further, in [6] (setting [11]), the activity change, positive = activation was 2.28% [at 42.5 µM] (inactive).

In the case of `CC(C)(C)NCCNC(C)(C)C`, the Potency result in experiment [1], in experiment [2], in [5], in experiment [7] and in [9] was “inactive” throughout. Further, the outcome in [3] and in experiment [4] was inactive. In experiment [6] (setting [11]), the activity change, positive = activation is 3.81% (inactive).

`c1ccc(CC2=NCCN2)cc1`: the Potency result in [1], in [2], in experiment [10], in experiment [5], in [7] and in experiment [9] was “inactive” in each case. Besides, in experiment [3], the result was inactive. Also, the activity change, positive = activation in [6] (setting [11]) is -1.01% [at 42.5 µM] (inactive).

Turning to `CN(C)CCCN1c2ccccc2CCc2ccc(Cl)cc21`, the Potency entry in experiment [1] and in experiment [9] was “inactive” in each case. Moreover, the Potency in experiment [2] was 49 µM (active); in [10] it was 113 µM (active); in experiment [5], 68.6 µM (active); in [7] it was 49 µM (active) and 23.9 µM (active). Besides, the figures for the activity change, positive = activation in experiment [6] (at 42.5 µM (top of the series)) and in experiment [6] (at 92.4 µM (top of the series)) were -18.5% (inactive) and -78.1% (inactive), respectively.

Regarding `COc1nc(N)nc2c1ncn2[C@@H]1O[C@H](CO)[C@@H](O)[C@@H]1O`, the Potency result in experiment [1], in experiment [2], in [10], in experiment [5], in experiment [7] and in experiment [8] was “inactive” each time. The Potency entry in experiment [9] was “inactive”. The compound was called inactive in experiment [4]. Moreover, the activity change, positive = activation in experiment [6] (setting [11]) is 4.89% [at 42.5 µM] (inactive).
